Source: PubChem BioAssay AID1159580 (chemical genetic matrix, 2015)
In all, about 5,500 compounds went through this assay and about 2,000 (36%) were called active. Not shown: some 18% with an inconclusive outcome. No stated cut-off is given here; in the data, active means normalized growth mostly below about 0.91 (no sharp cut-off); inconclusive means no clear call, values can overlap the other calls; inactive means mostly above about 0.92. This is one part of the list.

Assay: chemical genetic growth profiling, strain panel (AID 1159580);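 further: tested at 20 µM; growth read once vehicle control cultures reached saturation at 30 °C; 1 = growth at the plate median or of vehicle wells; lower values mean less growth of the strain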
Conditions: growth OD

Measured: normalized growth

COc1ccc2c(c1OC)C(=O)O[C@H]2[C@H]1c2cc3c(cc2CCN1C)OCO3
inactive: S. cerevisiae deletion strains, locus YJR075W, strain HOC1, hits give low values 1 | S. cerevisiae deletion strains, locus YKL009W, strain mrt4, hits give low values 1.03 | S. cerevisiae deletion strains, locus YKL068W, hits give low values 1 | S. cerevisiae deletion strains, locus YKL085W, strain MDH1 (second series), hits give low values 1 | S. cerevisiae deletion strains, locus YKL085W, strain MDH1, hits give low values 1 | S. cerevisiae deletion strains, locus YKL160W, strain elf1, hits give low values 0.994 | S. cerevisiae deletion strains, locus YKL190W, strain CNB1, hits give low values 1 | S. cerevisiae deletion strains, locus YKR001C, strain vps1, hits give low values 1.03 | S. cerevisiae deletion strains, locus YKR026C, strain gcn3, hits give low values 1.01 | S. cerevisiae deletion strains, locus YKR091W, strain srl3, hits give low values 0.99 | S. cerevisiae deletion strains, locus YLL001W, strain dnm1, hits give low values 0.998 | S. cerevisiae deletion strains, locus YLL026W, hits give low values 1 | S. cerevisiae deletion strains, locus YLL041C, strain sdh2, hits give low values 1 | S. cerevisiae deletion strains, locus YLR027C, strain aat2, hits give low values 1 | S. cerevisiae deletion strains, locus YLR039C, strain RIC1, hits give low values 1.04 | S. cerevisiae deletion strains, locus YLR058C, strain SHM2, hits give low values 1 | S. cerevisiae deletion strains, locus YLR102C, strain apc9, hits give low values 1.01 | S. cerevisiae deletion strains, locus YLR113W, strain HOG1, hits give low values 1.05 | S. cerevisiae deletion strains, locus YLR221C, strain rsa3, hits give low values 0.998 | S. cerevisiae deletion strains, locus YLR258W, strain gsy2, hits give low values 1.01 | S. cerevisiae deletion strains, locus YLR262C, strain YPT6 (second series), hits give low values 1.01 | S. cerevisiae deletion strains, locus YLR262C, strain YPT6, hits give low values 1.03 | S. cerevisiae deletion strains, locus YLR268W, strain sec22, hits give low values 1.01 | S. cerevisiae deletion strains, locus YLR320W, strain mms22, hits give low values 1 | S. cerevisiae deletion strains, locus YLR330W, strain CHS5, hits give low values 1.01 | S. cerevisiae deletion strains, locus YLR342W, strain FKS1 (second series), hits give low values 0.981 | S. cerevisiae deletion strains, locus YLR342W, strain FKS1, hits give low values 0.996 | S. cerevisiae deletion strains, locus YLR357W, strain rsc2, hits give low values 1.03 | S. cerevisiae deletion strains, locus YLR370C, strain arc18, hits give low values 0.994 | S. cerevisiae deletion strains, locus YLR371W, strain rom2, hits give low values 1.02 | S. cerevisiae deletion strains, locus YLR384C, strain iki3, hits give low values 1 | S. cerevisiae deletion strains, locus YLR418C, strain cdc73, hits give low values 1.03 | S. cerevisiae deletion strains, locus YML016C, strain PPZ1, hits give low values 1 | S. cerevisiae deletion strains, locus YML032C, strain rad52, hits give low values 1.01 | S. cerevisiae deletion strains, locus YML120C, strain ndi1, hits give low values 0.987 | S. cerevisiae deletion strains, locus YML124C, strain tub3, hits give low values 1.01 | S. cerevisiae deletion strains, locus YMR058W, strain fet3, hits give low values 1 | S. cerevisiae deletion strains, locus YMR078C, strain ctf18, hits give low values 1 | S. cerevisiae deletion strains, locus YMR125W, strain sto1, hits give low values 0.991 | S. cerevisiae deletion strains, locus YMR129W, hits give low values 0.998 | S. cerevisiae deletion strains, locus YMR205C, strain PFK2, hits give low values 1 | S. cerevisiae deletion strains, locus YMR223W, strain ubp8, hits give low values 1 | S. cerevisiae deletion strains, locus YMR231W, strain pep5, hits give low values 0.999 | S. cerevisiae deletion strains, locus YMR263W, strain SAP30, hits give low values 1 | S. cerevisiae deletion strains, locus YMR307W, strain GAS1, hits give low values 1.05 | S. cerevisiae deletion strains, locus YNL067W, strain RPL9B, hits give low values 0.979 | S. cerevisiae deletion strains, locus YNL071W, strain lat1, hits give low values 0.994 | S. cerevisiae deletion strains, locus YNL128W, strain TEP1, hits give low values 0.984 | S. cerevisiae deletion strains, locus YNL153C, strain GIM3, hits give low values 1 | S. cerevisiae deletion strains, locus YNL183C, strain NPR1, hits give low values 0.979 | S. cerevisiae deletion strains, locus YNL209W, strain ssb2, hits give low values 1 | S. cerevisiae deletion strains, locus YNL233W, strain BNI4, hits give low values 1.01 | S. cerevisiae deletion strains, locus YNL248C, strain rpa49, hits give low values 0.988 | S. cerevisiae deletion strains, locus YNL250W, strain rad50, hits give low values 1 | S. cerevisiae deletion strains, locus YNL271C, strain bni1, hits give low values 1 | S. cerevisiae deletion strains, locus YNL298W, strain CLA4, hits give low values 1.01 | S. cerevisiae deletion strains, locus YNL307C, strain MCK1, hits give low values 1.01 | S. cerevisiae deletion strains, locus YNL322C, strain KRE1 (second series), hits give low values 1.01 | S. cerevisiae deletion strains, locus YNL322C, strain KRE1, hits give low values 1 | S. cerevisiae deletion strains, locus YNR049C, strain mso1, hits give low values 0.995 | S. cerevisiae deletion strains, locus YNR052C, strain pop2, hits give low values 0.999 | S. cerevisiae deletion strains, locus YOL006C, strain TOP1, hits give low values 1.03 | S. cerevisiae deletion strains, locus YOL012C, strain htz1 0.872 | S. cerevisiae deletion strains, locus YOL147C, strain pex11, hits give low values 1.01 | S. cerevisiae deletion strains, locus YOR001W, strain rrp6, hits give low values 0.995 | S. cerevisiae deletion strains, locus YOR061W, strain CKA2, hits give low values 1 | S. cerevisiae deletion strains, locus YOR069W, strain VPS5, hits give low values 0.997 | S. cerevisiae deletion strains, locus YOR070C, strain gyp1, hits give low values 0.995 | S. cerevisiae deletion strains, locus YOR080W, strain dia2, hits give low values 1 | S. cerevisiae deletion strains, locus YOR083W, strain WHI5, hits give low values 0.988 | S. cerevisiae deletion strains, locus YOR106W, strain vam3, hits give low values 1.02 | S. cerevisiae deletion strains, locus YOR136W, strain idh2, hits give low values 1 | S. cerevisiae deletion strains, locus YOR144C, strain elg1, hits give low values 1.01 | S. cerevisiae deletion strains, locus YOR184W, strain ser1, hits give low values 0.999 | S. cerevisiae deletion strains, locus YOR231W, strain MKK1, hits give low values 1.06 | S. cerevisiae deletion strains, locus YOR265W, strain rbl2, hits give low values 1 | S. cerevisiae deletion strains, locus YOR270C, strain vph1, hits give low values 0.998 | S. cerevisiae deletion strains, locus YOR290C, strain snf2, hits give low values 0.975 | S. cerevisiae deletion strains, locus YOR316C, strain cot1, hits give low values 1 | S. cerevisiae deletion strains, locus YPL051W, strain arl3, hits give low values 0.982 | S. cerevisiae deletion strains, locus YPL055C, strain LGE1, hits give low values 0.986 | S. cerevisiae deletion strains, locus YPL078C, strain atp4, hits give low values 0.996 | S. cerevisiae deletion strains, locus YPL106C, strain sse1, hits give low values 0.982 | S. cerevisiae deletion strains, locus YPL240C, strain hsp82, hits give low values 1 | S. cerevisiae deletion strains, locus YPL241C, strain CIN2, hits give low values 0.997 | S. cerevisiae deletion strains, locus YPL256C, strain CLN2, hits give low values 1.03 | S. cerevisiae deletion strains, locus YPR119W, strain clb2, hits give low values 1.01 | S. cerevisiae deletion strains, locus YPR141C, strain kar3, hits give low values 1.01 | S. cerevisiae deletion strains, locus YPR163C, strain tif3, hits give low values 1.02 | S. cerevisiae deletion strains, locus YPR167C, strain met16, hits give low values 1.01 | S. cerevisiae deletion strains, strain wtn01, hits give low values 1.01 | S. cerevisiae strains, strain wild type, hits give low values 0.982
